Reference: PubChem BioAssay
Records with an inconclusive call do not appear. Activity calls are given as the source filed them.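 Rule for the calls, unless noted: active = GFP signal, as percent of the solvent control, above the screen mean plus 3 SD, about 149; inconclusive = no reading because the compound's own fluorescence upset strain identification; inactive = the rest.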

Columns and labels:
[1] = yeast TOR pathway RPL19A-GFP modulators, primary screen, cell-based, S. cerevisiae, multiplex flow cytometry (AID 1862; in the data active = percent of DMSO control GFP below about 86%;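 note: lower values mimic rapamycin by blocking the RPL19A rise seen in DMSO cells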); settings: S. cerevisiae RPL19A-GFP strain, flow cytometry fluorescence, 3 h; at 10 µM; stronger effect = lower value
[2] = modulators of MEP2-GFP levels in yeast, primary screen, S. cerevisiae, multiplex flow cytometry (AID 1867;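 active = GFP response, as percent of the DMSO control, above the screen-wide mean plus 3 SD, about 139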;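 note: median GFP channel fluorescence of barcode-gated MEP2-GFP cells measured by flow cytometry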); settings: S. cerevisiae MEP2-GFP strain, 3 h, at 10 µM, stronger effect = higher value, 100% means same as DMSO wells
[3] = modulators of CIT2-GFP expression in yeast, primary screen, S. cerevisiae, GFP fusion, multiplex flow cytometry (AID 1870;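 active = percent response above a set limit, the screen-wide mean plus 3 SD, cut at about 130% in these data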;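 note: barcoded CIT2-GFP strain pooled with four other GFP strains with rapamycin as positive control; median GFP fluorescence per well over plate mean of DMSO wells so 100% = DMSO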); settings: 3 h, at 10 µM, stronger effect = higher value
[4] = modulators of LAP4-GFP expression in yeast, primary screen, S. cerevisiae, multiplex flow cytometry (AID 1873); settings: 3 h, at 10 µM, stronger effect = higher value
[5] = modulators of AGP1-GFP expression in yeast TOR pathway, primary screen, cell-based, multiplex flow cytometry, S. cerevisiae (AID 1887;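 active = GFP signal above the screen-wide mean plus 3 SD, that is over about 124.5% of the solvent control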;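 note: AGP1-GFP fusion strain of S. cerevisiae within a five-strain barcoded multiplex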); settings: 3 h, at 10 µM, stronger effect = higher value
[6] = inhibitors of CD8+ T cell-vesicle binding, pilot screen, LFA-1/ICAM-1 modulator project, MLPCN validation set, flow cytometry (AID 2523;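 active = response below a set limit, under 55% cells CD8-positive and vesicle-bound, and CD8 cells' 90th-percentile brightness under 279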;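 for vesicle binding response: mean PE anti-B7-1 fluorescence of CD8+ cells relative to row control; 100% = QL9-loaded vesicles with DMSO vehicle in the same plate row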); settings: 2C mouse CD8+ T cells, at 7 µM, stronger effect = lower value; double positive events: measured here: CD8+/vesicle+ event percentage
[7] = target: Integrin beta-1 (Homo sapiens) + Integrin alpha-4 (Homo sapiens) (UniProt P13612+P05556); test: inhibition of HUTS-21 binding to VLA-4, pilot screen, VLA-4 allosteric modulator project, U937 cells, HUTS-21 mAb, flow cytometry, validation set (AID 2674;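 active = inhibition above 50%, about 3 SD of the validation set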;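 note: antibody binding induced by the VLA-4 ligand LDV present at three times its Kd; 0% = LDV ligand with antibody and no compound and 100% = antibody without LDV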); settings: HUTS-21 LIBS mAb binding, at 6.7 µM, stronger effect = higher value, binding induced by LDV ligand
Sequence of Integrin beta-1 (Homo sapiens) + Integrin alpha-4 (Homo sapiens) (P05556 whole entry, looked up): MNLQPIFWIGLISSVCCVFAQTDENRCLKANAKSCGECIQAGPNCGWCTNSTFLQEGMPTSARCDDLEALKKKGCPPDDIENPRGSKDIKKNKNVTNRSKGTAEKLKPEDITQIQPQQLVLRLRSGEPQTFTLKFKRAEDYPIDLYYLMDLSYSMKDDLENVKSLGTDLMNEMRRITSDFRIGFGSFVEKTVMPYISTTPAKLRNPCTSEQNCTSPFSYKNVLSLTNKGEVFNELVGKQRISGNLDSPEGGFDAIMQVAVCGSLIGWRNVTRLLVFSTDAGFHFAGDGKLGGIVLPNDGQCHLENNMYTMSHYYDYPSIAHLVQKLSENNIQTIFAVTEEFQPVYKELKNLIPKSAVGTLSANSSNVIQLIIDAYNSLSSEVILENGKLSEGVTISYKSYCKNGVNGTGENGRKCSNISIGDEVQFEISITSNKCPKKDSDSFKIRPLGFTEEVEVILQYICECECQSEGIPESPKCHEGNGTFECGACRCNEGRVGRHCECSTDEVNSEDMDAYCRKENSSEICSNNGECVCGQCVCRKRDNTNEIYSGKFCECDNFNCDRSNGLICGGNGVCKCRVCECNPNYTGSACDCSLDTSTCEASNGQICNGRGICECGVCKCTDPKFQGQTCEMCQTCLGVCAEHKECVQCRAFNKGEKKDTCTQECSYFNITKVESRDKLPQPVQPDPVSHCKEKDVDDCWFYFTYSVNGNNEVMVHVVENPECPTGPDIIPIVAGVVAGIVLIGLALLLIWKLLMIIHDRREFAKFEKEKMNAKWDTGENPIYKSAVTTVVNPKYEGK
Sequence of Integrin beta-1 (Homo sapiens) + Integrin alpha-4 (Homo sapiens) (P13612 whole entry, looked up): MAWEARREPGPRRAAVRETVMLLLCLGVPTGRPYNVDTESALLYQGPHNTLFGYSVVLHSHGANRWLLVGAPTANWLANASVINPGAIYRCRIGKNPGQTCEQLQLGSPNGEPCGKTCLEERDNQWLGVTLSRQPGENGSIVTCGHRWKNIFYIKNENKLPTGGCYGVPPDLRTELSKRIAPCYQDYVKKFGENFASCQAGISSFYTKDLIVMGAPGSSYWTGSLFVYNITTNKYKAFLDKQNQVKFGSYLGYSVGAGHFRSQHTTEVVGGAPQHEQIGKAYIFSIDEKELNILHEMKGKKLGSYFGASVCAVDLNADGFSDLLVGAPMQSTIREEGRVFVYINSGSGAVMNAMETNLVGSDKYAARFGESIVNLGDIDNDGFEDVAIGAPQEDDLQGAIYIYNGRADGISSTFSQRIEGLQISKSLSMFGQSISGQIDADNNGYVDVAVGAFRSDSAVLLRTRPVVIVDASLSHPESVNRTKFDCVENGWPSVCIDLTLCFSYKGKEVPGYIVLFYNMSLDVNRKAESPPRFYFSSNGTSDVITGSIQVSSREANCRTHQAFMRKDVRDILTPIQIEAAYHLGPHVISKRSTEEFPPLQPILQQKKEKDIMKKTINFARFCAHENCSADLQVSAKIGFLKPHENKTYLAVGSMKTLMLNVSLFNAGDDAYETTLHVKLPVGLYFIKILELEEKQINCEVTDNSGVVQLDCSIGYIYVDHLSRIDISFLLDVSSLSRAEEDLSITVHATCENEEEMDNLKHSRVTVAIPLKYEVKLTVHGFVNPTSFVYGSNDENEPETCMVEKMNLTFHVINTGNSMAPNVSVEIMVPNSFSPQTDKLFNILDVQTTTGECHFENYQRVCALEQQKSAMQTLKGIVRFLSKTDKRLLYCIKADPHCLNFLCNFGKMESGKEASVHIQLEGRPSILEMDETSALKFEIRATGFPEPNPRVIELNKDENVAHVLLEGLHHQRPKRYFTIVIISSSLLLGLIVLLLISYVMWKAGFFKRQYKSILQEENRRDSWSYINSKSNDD

[8] = superoxide lowering in aged yeast cells, pilot screen, validation compound set (AID 2706;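 active = superoxide response below 65% of plate, a cut near 3 SD across the whole screen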;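 note: yeast exposed to compound for one week at 30 degrees C before staining; 100% = mean of all compound wells on the same plate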); settings: S. cerevisiae aging, superoxide DHE fluorescence; at 10 µM; stronger effect = lower value
[9] = target: Beta-adrenergic receptor kinase 1 (Homo sapiens) (UniProt P25098); test: GRK2 binders displacing RNA aptamer, biochemical, validation, human GRK2, bead flow cytometry (AID 488806;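 active = aptamer binding inhibition above 30%, about 3 SD of noise from non-fluorescent compounds; inactive = inhibition at or below 30%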); settings: bead-bound GRK2, FAM-aptamer displacement, at 10 µM, stronger effect = higher value
Sequence of Beta-adrenergic receptor kinase 1 (Homo sapiens) (P25098 whole entry, looked up): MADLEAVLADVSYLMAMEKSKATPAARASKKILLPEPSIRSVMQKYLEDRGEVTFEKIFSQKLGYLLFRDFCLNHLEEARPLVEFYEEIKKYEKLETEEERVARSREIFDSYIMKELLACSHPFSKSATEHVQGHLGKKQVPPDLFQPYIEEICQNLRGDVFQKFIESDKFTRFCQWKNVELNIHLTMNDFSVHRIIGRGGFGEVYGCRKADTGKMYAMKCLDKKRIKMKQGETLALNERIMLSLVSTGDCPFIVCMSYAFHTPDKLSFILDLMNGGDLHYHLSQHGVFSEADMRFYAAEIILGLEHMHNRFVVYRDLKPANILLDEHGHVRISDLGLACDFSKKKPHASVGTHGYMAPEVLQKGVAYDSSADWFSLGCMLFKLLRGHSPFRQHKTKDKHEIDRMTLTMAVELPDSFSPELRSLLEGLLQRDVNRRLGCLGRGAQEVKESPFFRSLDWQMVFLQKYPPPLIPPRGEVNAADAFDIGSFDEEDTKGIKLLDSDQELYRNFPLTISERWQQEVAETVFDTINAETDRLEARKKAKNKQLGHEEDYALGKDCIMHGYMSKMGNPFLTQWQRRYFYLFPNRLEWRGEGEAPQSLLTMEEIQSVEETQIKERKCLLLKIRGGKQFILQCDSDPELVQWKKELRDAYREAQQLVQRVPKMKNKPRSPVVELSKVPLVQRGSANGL

[10] = target: Beta-2 adrenergic receptor (Homo sapiens) (UniProt P07550); test: beta2AR agonists driving receptor internalization, pilot screen, cell-based, FAP fluorogen, flow cytometry, validation set (AID 504459;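 active = percent response above 42, roughly 3 SD of non-fluorescent test compounds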;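 note: agonist-driven loss of surface beta2AR via internalization measured by FAP dye flow cytometry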); settings: Am2.2-beta2AR cells, FAP surface receptor flow cytometry; at 10 µM; stronger effect = higher value
Sequence of Beta-2 adrenergic receptor (Homo sapiens) (P07550 whole entry, looked up): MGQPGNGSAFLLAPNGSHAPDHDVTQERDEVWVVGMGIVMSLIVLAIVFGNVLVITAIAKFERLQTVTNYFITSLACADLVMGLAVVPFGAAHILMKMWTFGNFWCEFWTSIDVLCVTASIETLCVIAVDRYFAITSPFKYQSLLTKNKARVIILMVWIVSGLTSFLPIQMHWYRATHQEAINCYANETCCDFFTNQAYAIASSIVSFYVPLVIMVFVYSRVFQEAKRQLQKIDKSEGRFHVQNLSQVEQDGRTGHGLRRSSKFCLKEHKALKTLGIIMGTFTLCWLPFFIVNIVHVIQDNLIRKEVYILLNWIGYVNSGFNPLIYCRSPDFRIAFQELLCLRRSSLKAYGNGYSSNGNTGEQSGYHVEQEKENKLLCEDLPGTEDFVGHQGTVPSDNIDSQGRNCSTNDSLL

[11] = target: AP-2 complex subunit beta (Homo sapiens) (UniProt P63010); test: inhibitors of arrestin peptide binding to AP2, pilot screen, biochemical, validation set, GST-AP2 beads, flow cytometry (AID 504541;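 active = inhibition above 54%, about 3 SD of non-fluorescent compounds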;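 note: AP2 carries R879A mutation and is captured from E. coli lysate; bead-bound FITC arrestin peptide fluorescence measuring arrestin peptide binding to AP2; 0% = DMSO wells and 100% = excess unlabeled arrestin peptide control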); settings: FITC arrestin peptide, at 10 µM, stronger effect = higher value, AP2 beta2 appendage fragment, R879A mutant
Sequence of AP-2 complex subunit beta (Homo sapiens) (P63010 whole entry, looked up, the tested form may be a part, one chain of several): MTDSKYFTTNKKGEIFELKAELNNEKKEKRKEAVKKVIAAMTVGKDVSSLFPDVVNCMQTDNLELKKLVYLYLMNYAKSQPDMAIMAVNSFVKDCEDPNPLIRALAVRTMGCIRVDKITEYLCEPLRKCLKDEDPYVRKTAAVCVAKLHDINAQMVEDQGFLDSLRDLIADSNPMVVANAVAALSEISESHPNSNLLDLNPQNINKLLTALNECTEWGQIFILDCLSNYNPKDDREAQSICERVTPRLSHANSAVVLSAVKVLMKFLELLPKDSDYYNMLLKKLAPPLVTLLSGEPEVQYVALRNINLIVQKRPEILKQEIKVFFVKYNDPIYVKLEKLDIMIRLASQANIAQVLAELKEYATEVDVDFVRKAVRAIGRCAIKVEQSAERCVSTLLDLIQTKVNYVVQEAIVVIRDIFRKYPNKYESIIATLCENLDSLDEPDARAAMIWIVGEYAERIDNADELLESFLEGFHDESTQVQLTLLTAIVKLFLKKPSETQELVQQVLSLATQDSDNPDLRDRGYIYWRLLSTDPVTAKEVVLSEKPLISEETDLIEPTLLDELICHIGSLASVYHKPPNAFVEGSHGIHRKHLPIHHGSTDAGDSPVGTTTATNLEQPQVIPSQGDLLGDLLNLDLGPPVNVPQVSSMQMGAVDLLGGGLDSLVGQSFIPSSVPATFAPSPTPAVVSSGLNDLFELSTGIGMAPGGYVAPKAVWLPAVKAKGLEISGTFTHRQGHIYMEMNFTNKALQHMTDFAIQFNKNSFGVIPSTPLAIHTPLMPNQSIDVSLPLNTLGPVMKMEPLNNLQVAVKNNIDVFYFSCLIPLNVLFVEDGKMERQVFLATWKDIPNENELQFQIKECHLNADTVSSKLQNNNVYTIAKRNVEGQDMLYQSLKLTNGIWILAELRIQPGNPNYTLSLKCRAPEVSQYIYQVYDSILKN

[12] = yeast V-ATPase proton transport modulators, S. cerevisiae, pHLuorin, HTS validation (AID 504600; in the data active = response above about 15%;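 note: plate controls were DMSO for no effect and reference compound for full effect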); settings: S. cerevisiae pHLuorin cytosolic pH, at 10 µM, stronger effect = higher value
[13] = tested on: anti-desmoglein-3 scFv antibody binding to human DSG3; test: inhibitors of anti-DSG3 scFv binding to DSG3, pilot screen, biochemical, validation compound set, bead-based, flow cytometry (AID 588368;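 active = binding below the plate cutoff, the plate median minus 3 SD, with a reading above zero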;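 note: signal is the median channel fluorescence of bead-bound GFP antibody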); settings: Protein G beads, DSG3-Fc, scFv-GFP binding, at 10 µM, stronger effect = lower value
[14] = inhibitors of fungal efflux pumps CDR1, CDR2, MDR1, pilot screen, validation compound set, multiplex, phenotypic (AID 588506;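 active = efflux inhibition above 0.42, the validation set average plus 4 SD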;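 note: Nile Red retained in cells so higher fluorescence means more efflux inhibition; 0 = negative control wells and 1 = enniatin B 25 µM full block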); settings: S. cerevisiae pump-expressing triplex, Nile Red efflux flow cytometry; at 10 µM; stronger effect = higher value; the pumps come from Candida albicans
[15] = target: ATP-binding cassette sub-family B member 6 (Homo sapiens) (UniProt Q9NP58); test: ABCB6 transporter inhibitors, pilot screen, K562-ABCB6 cells, flow cytometry, validation set (AID 588550;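 active = inhibition above the screen-wide mean plus 3 SD, about 51%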;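 note: 0% = DMSO wells and 100% = benzethonium chloride 70 µM positive control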); settings: K562-ABCB6 porphyrin accumulation, 1 h, at 10 µM, stronger effect = higher value
Sequence of ATP-binding cassette sub-family B member 6 (Homo sapiens) (Q9NP58 whole entry, looked up): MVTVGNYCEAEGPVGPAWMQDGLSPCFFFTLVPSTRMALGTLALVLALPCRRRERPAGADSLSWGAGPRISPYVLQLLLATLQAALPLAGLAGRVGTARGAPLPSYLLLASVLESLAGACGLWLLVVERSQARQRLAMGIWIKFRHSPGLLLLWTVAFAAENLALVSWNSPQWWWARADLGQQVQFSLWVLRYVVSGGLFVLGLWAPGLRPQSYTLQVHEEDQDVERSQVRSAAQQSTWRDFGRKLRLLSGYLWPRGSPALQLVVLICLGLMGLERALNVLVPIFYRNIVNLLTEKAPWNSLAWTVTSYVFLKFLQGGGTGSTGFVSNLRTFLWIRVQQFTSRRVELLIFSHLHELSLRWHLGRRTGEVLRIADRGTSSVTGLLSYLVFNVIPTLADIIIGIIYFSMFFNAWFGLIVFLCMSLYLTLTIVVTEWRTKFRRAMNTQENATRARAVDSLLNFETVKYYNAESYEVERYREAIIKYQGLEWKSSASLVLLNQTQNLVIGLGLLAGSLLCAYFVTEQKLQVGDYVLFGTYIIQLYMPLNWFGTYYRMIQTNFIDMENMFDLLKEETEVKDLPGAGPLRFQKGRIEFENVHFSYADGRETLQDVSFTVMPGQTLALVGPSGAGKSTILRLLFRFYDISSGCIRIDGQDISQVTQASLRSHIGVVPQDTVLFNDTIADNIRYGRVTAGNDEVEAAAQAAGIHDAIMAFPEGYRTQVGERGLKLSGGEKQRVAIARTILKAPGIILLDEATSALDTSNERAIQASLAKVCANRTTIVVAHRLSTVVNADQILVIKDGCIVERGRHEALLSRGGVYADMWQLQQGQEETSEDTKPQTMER

[16] = promoters of myeloid differentiation in arrested cells, primary screen, cell-based, GFP/MAC1 double positive, flow cytometry, validation set (AID 588685;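 active = differentiation response of at least 50%, scaled between solvent and reference control, from cells with both markers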;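 note: compound exposure lasts four days before antibody staining and flow analysis; 0% = DMSO wells and 100% = 5 µM fulvestrant positive control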); settings: ER-HoxA9 marrow cells, stronger effect = higher value, normalized: vehicle 0, fulvestrant 100

| SMILES | percent of DMSO control GFP [1] | GFP response vs DMSO [2] | percent response of DMSO control [3] | GFP response vs DMSO [4] | GFP response, % of DMSO [5] | double positive events [6] | vesicle binding response [6] | inhibition [7] | superoxide response (% of plate) [8] | aptamer binding inhibition [9] | response [10] | inhibition [11] | response [12] | binding (% of control) [13] | efflux inhibition (fraction of control) [14] | inhibition [15] | differentiation response [16] |
| --- | --- | --- | --- | --- | --- | --- | --- | --- | --- | --- | --- | --- | --- | --- | --- | --- | --- |
| COc1cc2c(cc1OC)CN(C(=O)c1ccc(S(=O)(=O)N(C)c3ccccc3)cc1)CC2 | 95.9% (inactive) | 101% (inactive) | 99.6% (inactive) | 115% (inactive) | 111% (inactive) | 73.5% | 605% (inactive) | 5.69% (inactive) | 57.5% (active) | 1% (inactive) | -14.1% (inactive) | -6.13% (inactive) | 1.25% (inactive) | 96.2% (inactive) | 0 (inactive) | 5% (inactive) | 1.91% (inactive) |
| COc1ccccc1/C=C/C(=O)c1c2c(c(C)[nH]c1=O)CCCC2 | 97.8% (inactive) | 96.6% (inactive) | 96.4% (inactive) | 104% (inactive) | 114% (inactive) | 65.9% | 192% (inactive) | 17.6% (inactive) | 107% (inactive) | 8% (inactive) | -4.6% (inactive) | 1.34% (inactive) | 17.4% (active) | 106% (inactive) | -0.13 (inactive) | 4% (inactive) | 15.7% (inactive) |
| C[C@H]([C@@H](N)C(=O)N[C@@H](C(=O)O)[C@@H]1O[C@H](n2ccc(=O)[nH]c2=O)[C@@H](O)[C@H]1O)[C@@H](O)c1ccc(O)cn1 | 91.5% (inactive) | 130% (inactive) | 93.9% (inactive) | 82.5% (inactive) | 84.5% (inactive) | 59.1% | 184% (inactive) | -9.06% (inactive) | 117% (inactive) | 7% (inactive) | -4.72% (inactive) | 5.36% (inactive) | 2.7% (inactive) | 104% (inactive) | -0.06 (inactive) | 9% (inactive) | 4.09% (inactive) |
| Cc1ccc2occ(C(=O)c3ccco3)c(=O)c2c1 | 101% (inactive) | 101% (inactive) | 89.5% (inactive) | 85.9% (inactive) | 86.1% (inactive) | 60.6% | 99.1% (inactive) | 6.85% (inactive) | 104% (inactive) | 2% (inactive) | -3.74% (inactive) | -6.83% (inactive) | 0.29% (inactive) | 99.7% (inactive) | -0.31 (inactive) | 1% (inactive) | 0% (inactive) |
| CC(NC(=O)c1cccnc1)C(=O)O (stereo not drawn) | 105% (inactive) | 98.5% (inactive) | 114% (inactive) | 78.6% (inactive) | 90.5% (inactive) | 53.1% | 54.6% (active) | -5.89% (inactive) | 94.6% (inactive) | 4% (inactive) | -9.77% (inactive) | 0.46% (inactive) | -5.71% (inactive) | 99.1% (inactive) | -0.1 (inactive) | 8% (inactive) | -7.2% (inactive) |
| CNc1c2c(nn1C)CCCC2 | 104% (inactive) | 97.7% (inactive) | 106% (inactive) | 97% (inactive) | 106% (inactive) | 62.2% | 126% (inactive) | 1.59% (inactive) | 115% (inactive) | 5% (inactive) | 1.87% (inactive) | -17.3% (inactive) | -7.05% (inactive) | 101% (inactive) | -0.19 (inactive) | -3% (inactive) | -3.11% (inactive) |
| COc1ccc(CC(=O)NCC2(c3ccc(OC)c(OC)c3)CCOCC2)cc1 | 103% (inactive) | 96.3% (inactive) | 104% (inactive) | 82.8% (inactive) | 89.7% (inactive) | 54% | 175% (inactive) | 5.03% (inactive) | 102% (inactive) | 8% (inactive) | -10.1% (inactive) | -7.91% (inactive) | 0.74% (inactive) | 99.3% (inactive) | -0.35 (inactive) | -23% (inactive) | -12% (inactive) |
| COc1ccc2cc(C(=O)Nc3ccc(S(N)(=O)=O)cc3)sc(=O)c2c1OC | 93.7% (inactive) | 110% (inactive) | 114% (inactive) | 79.8% (inactive) | 98.9% (inactive) | 57.9% | 258% (inactive) | 3.55% (inactive) | 101% (inactive) | -4% (inactive) | 19.2% (inactive) | -1.93% (inactive) | 0.97% (inactive) | 97.8% (inactive) | 0.19 (inactive) | 7% (inactive) | -9.01% (inactive) |
| CCOc1ccc2[nH]c3c(=O)n(CCc4ccc(OC)cc4)cnc3c2c1 | 99.5% (inactive) | 112% (inactive) | 90.1% (inactive) | 120% (inactive) | 101% (inactive) | 61.3% | 211% (inactive) | 6.4% (inactive) | 99.7% (inactive) | 0% (inactive) | 0.24% (inactive) | -8.18% (inactive) | 65.9% (active) | 102% (inactive) | 0.12 (inactive) | 5% (inactive) | 29.6% (inactive) |
